# Test results as given in PubChem BioAssay.
# Calls of active or inactive are those of the source. No stated cut-off is given here; in the data, active means inhibition above about 28%; inactive means the rest.
# Assay: StAR promoter reporter inhibitors, counter-screen for LRH-1 inverse agonist project, cell-based, luminescence, high throughput (AID 651611)
# Conditions: StAR promoter luciferase reporter counterscreen, at 3.6 µM, hits give high values
row,SMILES,inhibition
1,COc1ccc(/C=N/n2c(SC)nnc2-c2ccccc2)c(OC)c1OC,53.5% (active)
2,CC(=O)Nc1cc(-c2cccc(NS(C)(=O)=O)c2)cn2c(-c3ccccc3)cnc12,28% (active)
3,Cc1ccc(S(=O)(=O)NCc2ccncc2)cc1,5.31% (inactive)
4,c1ccc(-c2nc(NCc3cccnc3)c3oc4ccccc4c3n2)cc1,19.2% (inactive)
5,CC(C)c1cc(NC(=O)CCl)on1,35.2% (active)
6,COc1ccc(C2=Nn3c(nnc3-c3ccncc3)SC2)cc1OC,24.5% (inactive)
7,CCn1c(=S)sc2c(=O)n(CC(=O)Nc3ccc(Cl)cc3)c(C)nc21,6.76% (inactive)
8,COc1ccc2c(c1)CCN(C(=O)CCl)C2C1C(=O)CCCC1=O (configuration not stated),10.2% (inactive)
9,O=C(Cc1c(F)cccc1Cl)Nc1ccncc1,3.12% (inactive)
10,CC(=O)ON=C1C=CC(=C(C#N)c2ccccc2)C=C1,50.8% (active)
11,O=C(Nc1nnc(C2=COCCO2)o1)c1ccc([N+](=O)[O-])s1,18.6% (inactive)
12,CC(=O)c1ccc(NC(=O)CSc2nc3[nH]ncc3c(=O)[nH]2)cc1,-0.97% (inactive)
13,CCCCNC(=O)COC(=O)c1c2c(nc3ccccc13)/C(=C\c1cccs1)CC2,-10.4% (inactive)
14,CCCn1c2c(c(=N)c3c1CCC3)CCCC2,4.81% (inactive)
15,COc1ccc(S(=O)(=O)Nc2ccc(CC#N)cc2)cc1,-4.36% (inactive)
16,COCCn1c(SCC(=O)Nc2ccc(C(C)=O)cc2)nnc1-c1ccco1,14.8% (inactive)
17,CSCc1c(C(=O)Nc2ccccc2N2CCOCC2)oc2ccccc12,7.6% (inactive)
